In PubChem BioAssay AID2521 (Sanford-Burnham Center for Chemical Genomics, 2010):
Among all 330,000 compounds or so, about 1,100 (0.33%) were called active. What follows is part of a selection rich in actives, with near analogues and random picks from the rest. Values without a mark were called inactive.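 How the source made its calls: active means inhibition above about 40% at 20 µM (limit read from the data); inactive means the rest.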

The compounds below were run against Apelin receptor (Homo sapiens) (UniProt P35414) (assay: blockade of apelin-induced APJ beta-arrestin recruitment – CHO-K1 cells, beta-arrestin complementation, luminescence, primary screen (AID 2521;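 further: cells challenged with 10 nM apelin-13 agonist together with compound; plate controls were apelin-13 plus DMSO wells for no effect and DMSO wells lacking apelin-13 for full effect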)). Conditions: at 20 µM, hits give high values.
Apelin receptor (Homo sapiens), sequence (P35414 whole entry, looked up): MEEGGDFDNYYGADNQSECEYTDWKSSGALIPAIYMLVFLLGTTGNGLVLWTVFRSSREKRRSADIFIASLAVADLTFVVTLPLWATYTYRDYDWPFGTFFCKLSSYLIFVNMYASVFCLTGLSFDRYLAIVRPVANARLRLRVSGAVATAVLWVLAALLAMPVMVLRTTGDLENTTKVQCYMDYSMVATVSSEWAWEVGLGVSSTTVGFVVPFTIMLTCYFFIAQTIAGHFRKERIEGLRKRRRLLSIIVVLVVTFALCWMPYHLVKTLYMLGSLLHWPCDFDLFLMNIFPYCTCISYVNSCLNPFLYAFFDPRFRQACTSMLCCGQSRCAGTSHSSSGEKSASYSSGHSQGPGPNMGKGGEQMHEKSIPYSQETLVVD

Structure (SMILES)	inhibition
CSc1cc(C)n(-c2ccccc2C)c(=S)c1C(C)=O	7.52%
O=[N+]([O-])c1cc(S(=O)(=O)CCCN2CCOCC2)ccc1F	-24.6%
Cc1cc(C)n(-c2nc(O)cc(=O)[nH]2)n1	9%
COc1ccc(-n2nc(C(=O)NCC(=O)N3CCC(C(N)=O)CC3)c3ccccc3c2=O)cc1OC	-0.314%
O=C(NCCS(=O)(=O)NCc1ccc(Cl)cc1)c1ccccc1	-4.12%
Cc1ccc(C(=O)OC2=CC(=O)CC(C)(C)C2)cc1	-13.7%
Cc1cnc(NC(=O)c2ccccn2)s1	9.6%
CCc1ccc(CNC(=O)C2CCCN(c3nc4ccccc4o3)C2)cc1 (configuration not stated)	-5.94%
COc1cccc(CC2(CO)CCN(Cc3cnc(-c4cccc(C)c4)nc3)CC2)c1	-17.4%
O=S(=O)(NCCc1ccc(F)cc1)c1cccc2cccnc12	9.75%
CCOC(=O)CCNC(=O)N1CCCC(C(=O)c2ccccc2SC)C1 (configuration not stated)	-13.5%
CCOc1cccc2c1OC1(CCCCC1)N1N=C(c3cccnc3)CC21 (configuration not stated)	-4.03%
COc1ccc(N2CC(NS(=O)(=O)c3ccc4ccccc4c3)CC2=O)cc1 (configuration not stated)	1.28%
Cc1ccc(C(=O)OC(C)CN2CCOCC2)cc1 (configuration not stated)	-14.4%
S=C(NNC(=S)NC1CC2CCC1C2)NC1CC2C=CC1C2 (configuration not stated)	40.2% (active)
COc1ccccc1NC(=O)c1c(Br)cnn1C	-0.0339%
O=C(CCl)NNc1cccc(Cl)n1	47.2% (active)
O=C(C1CC(=O)N(c2ccc(Br)cc2)C1)N1CCCC1 (configuration not stated)	-9.51%
CCOC(=O)c1cnc(Nc2nc3ccccc3o2)nc1CSC(=S)N1CCCCC1	44.1% (active)
CC(=O)c1ccc(S(=O)(=O)N(C)CCCC(=O)N(C)Cc2ccccc2F)cc1	-6.03%
COc1ccc(NC(=O)CCCC(=O)c2ccccc2)cc1	-8.49%
Cc1nc2cc(NCc3cccs3)ccc2n1C	1.26%
O=C(c1ccccc1Cl)N(Cc1ccccc1F)N1C(=O)CCCC1=O	-12.8%

Structure (SMILES)	inhibition
COc1ccc(S(=O)(=O)N2CCOCC2)c(C)c1C	3%
CC(=O)C1=C(O)C(=O)N(c2ccc(S(N)(=O)=O)cc2)C1c1ccccc1F (configuration not stated)	59% (active)
CCO[C@H]1OC(C(=O)O)=C[C@@H](C2CCCCC2)[C@@H]1CCCO	-6.59%
COc1cccc(/C=C2/SC(=S)N(CC(=O)NC3C=CS(=O)(=O)C3)C2=O)c1 (configuration not stated)	2.32%
Cc1ccc(/C=N/NC(=S)Nc2cccc(S(=O)(=O)N(C)C)c2)o1	-8.56%
O=C(NC1CCCCC1)C1CCC(CNS(=O)(=O)c2ccccc2)CC1 (configuration not stated)	-0.098%
CCOC(=O)N/N=C/c1cccnc1	11.3%
CCOC(=O)C(CCOc1cccc(CC)c1)C(=O)OCC	0.162%
COC(=O)c1ccc(NCC(=O)c2ccccc2)cc1	72.4% (active)
CN(C(=O)COC(=O)Cn1cnc2c1c(=O)n(C)c(=O)n2C)C1(C#N)CCCCC1	-8.66%
O=[N+]([O-])c1ccc(N(CCO)Cc2ccccc2)c([N+](=O)[O-])c1	-2.49%
CCc1ccc2c(c1)C1(NN=C(c3ccccc3)S1)C(=O)N2 (configuration not stated)	43.3% (active)
Cc1cc(CNCc2c(C(=O)N(C)Cc3ccccc3)nc3ccccn23)nn1C	12.9%
Cn1cc[n+](C)c1COc1ccc(C=O)cc1	-7.79%
COc1ccc(N2CCN(C(=O)CNS(=O)(=O)c3ccc(C)c(C)c3)CC2)cc1	3.43%
CCOc1ccc(NS(=O)(=O)c2ccc(Cl)c(C(=O)N(C)Cc3cccnc3)c2)cc1	6.06%
Cc1cc(Cl)nc(NC(=O)Nc2cccc(Cl)c2)n1	12.4%
Cc1ccc(-n2c(C)cc(C(=O)CSc3nnc4ccccn34)c2C)cc1	-19.2%
CCC(=O)c1ccc(OC(=O)/C=C/c2cc(OC)c(OC)c(OC)c2)cc1	20.9%
COc1ccc(C(=O)NCC(=O)N/N=C/c2ccc([N+](=O)[O-])o2)cc1OC	-1.61%
O=[N+]([O-])C(=c1ccc2c(c1)N1C3=C(CCCC3)CC3CCCCC31N=2)[N+](=O)[O-] (configuration not stated)	-3.42%
O=C(NNC(=S)NC1CC2CCC1C2)c1ccc(Cl)cc1 (configuration not stated)	-4.76%
C=C(C)C(=O)O[C@H]1C/C(C)=C\C(=O)/C=C(\C)[C@H](O)[C@@H]2OC(=O)C(=C)[C@@H]21	13.2%

Structure (SMILES)	inhibition
COc1ccc(CCC(=O)c2ccc(OC)cc2)cc1	-11.9%
CC(=O)N1c2ccc(S(=O)(=O)N3CCC(C(=O)NCc4ccc(F)cc4)CC3)cc2CC1C (configuration not stated)	7.14%
CN(C)S(=O)(=O)c1cccc(NC(=S)N/N=C/C(=O)c2ccccc2)c1	41.5% (active)
CCN(CC)CCCSc1nc2ccccc2s1	5.23%
CC1CCN(C(=O)c2cc3nc(C4CC4)cc(C(F)(F)F)n3n2)CC1	1.74%
CC(=O)C1=C(O)C(=O)N(c2cccnc2)C1c1ccc([N+](=O)[O-])cc1 (configuration not stated)	5.89%
COC(=O)Cc1ccc(OC(=O)C2CCN(S(=O)(=O)c3ccc(OC)c(OC)c3)CC2)cc1	11.3%
COc1cccc(NC(C)=[N+](C)CCNS(=O)(=O)c2ccc(Cl)cc2)c1	13.5%
O=C(c1cccc(-n2cccc2)c1)N1CCN(S(=O)(=O)c2ccc(F)cc2)CC1	-9.43%
CC(C)C(=O)N1CC(=O)Nc2ccc(F)cc2C1c1ccc(F)cc1 (configuration not stated)	5.88%
O=C(Nc1ccc([N+](=O)[O-])cc1)C1(c2ccccc2)CCOCC1	4.46%
C/C(=N\NC(=O)c1ccccc1F)c1ccccn1	57.1% (active)
Cc1ccc(OCCCC(=O)Nc2ccc(N3CCOCC3)cc2)cc1	11.8%
CSC1=N/C(=C\C=C\c2cccs2)C(=O)S1	5.36%
O=C(COC(=O)CCc1nc2ccccc2c(=O)[nH]1)Nc1ccc(N2CCOCC2)cc1	5.92%
O=C1C(Cc2ccc(O)cc2)NC(=S)N1Cc1ccccc1 (configuration not stated)	7.09%
Cc1csc(NC(=O)CSc2nnc(-c3cccnc3)o2)n1	14.2%
COc1cccc(NC(=O)C(=O)c2cn(CC(=O)N3CCOCC3)c3ccccc23)c1	-7%
CCOC(=O)[C@H]1CCC[C@@H](NS(=O)(=O)c2ccc(NC(C)=O)cc2)C1	6.91%
Cc1c(C(=O)N2CCCc3ccccc32)oc2ccccc12	6.71%
CCCCCCNC(=O)CSc1nccn1Cc1ccccc1	15.6%
Cn1c(N)cc(-c2ccc(F)cc2)c(C#N)c1=O	16%
COc1cc(NS(=O)(=O)c2ccc3ccccc3c2)c2ncccc2c1	65.3% (active)

Structure (SMILES)	inhibition
Cc1ccc(C(=O)N(CN2CCCC2=O)c2ccc(F)cc2)cc1	-13.9%
COc1cc(/C=C2/SC(=S)N(Cc3ccccc3)C2=O)cc(OC)c1O	44.9% (active)
CCNC(=S)N(CCN(CC)CC)Cc1cc2cc3c(cc2[nH]c1=O)OCO3	12.3%
Cc1cccc(NC(=O)Cc2ccc(Br)cc2)n1	-4.98%
Cc1ccc(NC(=O)c2sc3nc(N)c(C#N)cc3c2N)cc1	5.56%
COc1ccccc1OC(C)C(=O)Nc1ccc(S(=O)(=O)Nc2nccs2)cc1 (configuration not stated)	5.98%
COc1ccc(-c2csc(Cc3nc(O)cs3)n2)cc1	66.3% (active)
COCCn1c(SCC(=O)Nc2ccccc2F)nc2c(c1=O)SCC2	10.3%
COc1cccc2sc(Nc3nc(C)c(C(C)=O)s3)nc12	60.9% (active)
CCC(C)NC(=O)N[C@@H](CCSC)C(=O)O (some centres not stated)	3.5%
C=CCn1c(N)c(C(=O)OCC(C)C)c2nc3ccccc3nc21	74.2% (active)
COC(=O)c1cc(NC(=O)CN2CCC(C(N)=O)(N3CCCCC3)CC2)cc(C(=O)OC)c1	12.5%
C=CCOc1ccc(/C=C/C(=O)OCC(=O)NC2CCCCCC2)cc1	-9.63%
CC(=O)Nc1ccc(S(=O)(=O)Nc2nc3n(n2)C(c2ccccc2)CC(=O)N3)cc1 (configuration not stated)	-9.74%
Cc1cc(/C=N/NC(=O)CC2(C)OCCO2)c(C)n1-c1ccc(Cl)c(Cl)c1	-22.8%
Cc1cccc(N2CCN(S(=O)(=O)c3ccc4[nH]c(=O)c(=O)[nH]c4c3)CC2C)c1 (configuration not stated)	0.293%
CC(=O)Nc1ccc(NC(=O)c2sc3nc4c(c(-c5ccc(C)cc5)c3c2N)CCC4)cc1	41.5% (active)
Cc1ccc(N=Cc2c(O)n(-c3nccs3)c(=O)c3ccccc23)c(C)c1	-0.923%
Cn1cccc1C(=O)OCC(=O)c1ccc(Br)s1	6.14%
O=C(/C=C/c1cccs1)NCc1cccnc1	-1.62%
Cn1c(=O)c2c(-c3cccc(Br)c3)c(C#N)c(N)nc2n(C)c1=O	-4.62%
COc1cc(/C=C(\C#N)c2nc3c(s2)CC(C)CC3)ccc1O (configuration not stated)	40.9% (active)
Cc1ccc(N2CCN(S(=O)(=O)c3ccc(F)cc3)CC2)c(C)c1	17.5%
